In PubChem BioAssay (EPA / NIEHS) one finds outcome and AC50 data, which are given here for 40 compounds.

Results filed as inconclusive are left out. Activity calls are given as the source filed them. How the source made its calls: active means hit-call score of the fitted dose curve at least 0.9, where 1 is the maximum; inconclusive means response in the unintended direction; inactive means score below 0.9.

Retinoic acid receptor alpha (Homo sapiens), sequence (P10276 whole entry, looked up): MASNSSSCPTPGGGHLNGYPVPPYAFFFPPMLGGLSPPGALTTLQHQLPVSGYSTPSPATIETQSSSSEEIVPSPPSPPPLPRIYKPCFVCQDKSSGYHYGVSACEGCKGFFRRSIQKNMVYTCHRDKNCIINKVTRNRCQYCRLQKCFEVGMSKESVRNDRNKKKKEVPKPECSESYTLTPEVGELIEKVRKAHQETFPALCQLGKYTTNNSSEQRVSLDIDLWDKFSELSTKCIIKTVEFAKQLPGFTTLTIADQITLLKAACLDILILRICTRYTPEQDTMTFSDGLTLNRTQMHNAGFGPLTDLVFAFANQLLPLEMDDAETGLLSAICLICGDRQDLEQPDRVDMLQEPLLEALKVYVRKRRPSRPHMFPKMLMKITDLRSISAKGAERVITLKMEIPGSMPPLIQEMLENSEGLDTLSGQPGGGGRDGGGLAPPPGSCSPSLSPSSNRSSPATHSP

This experiment has as its target Retinoic acid receptor alpha (Homo sapiens) (UniProt P10276). Description: ATG_RARa_TRANS: Attagene TRANS-FACTORIAL HepG2 Assay for human Retinoic Acid Receptor alpha (RARa) (AID 2283005).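 On AC50: potency for increased reporter signal meaning RARa activation over DMSO.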 On the procedure:
ATG_TRANS is a cell-based, multiplexed-readout assay that uses HepG2, a human liver cell line, with measurements taken at 24 hours after chemical dosing in a 24-well plate.ATG_RARa_TRANS is one of 30 assay component(s) measured or calculated from the ATG_TRANS assay. It is designed to make measurements of mRNA induction, a form of inducible reporter, as detected with fluorescence intensity signals by Reverse transcription polymerase chain reaction (RT-PCR) and Capillary electrophoresis technology.Data from the assay component ATG_RARa_TRANS was analyzed into 1 assay endpoint. This assay endpoint, ATG_RARa_TRANS, was analyzed in the positive analysis fitting direction relative to DMSO as the negative control and baseline of activity. Using a type of inducible reporter, measures of mRNA for gain-of-signal activity can be used to understand the reporter gene at the transcription factor-level as they relate to the gene RARA. Furthermore, this assay endpoint can be referred to as a primary readout, because this assay has produced multiple assay endpoints where this one serves a reporter gene function. To generalize the intended target to other relatable targets, this assay endpoint is annotated to the nuclear receptor intended target family, where the subfamily is non-steroidal.
Human liver HepG2 cells are transiently transfected with multiple reporter transcription units (MRTUs) in 6-well plates using FuGene 6 reagent (Roche; 3 ml FuGene/1 mg DNA). The MRTU constructs are regulated by a cis-regulating element (promoter). […] A major difference between the CIS and TRANS system is that in CIS activities of endogenous TFs are measured, whereas the TRANS assay evaluates changes in activities of exogenous, chimeric NR-Gal4 proteins. […] At the end of 24 hour incubation, total RNA was isolated using TriZol reagent (Invitrogen). The isolated RNA is then reverse-transcribed using oligo(dT) primer and Mo-MLV reverse transcriptase (Invitrogen) with DNAse I (Ambion) treatment for 30 min. The one-tenth of the produced cDNA was amplified by PCR using Taq DNA polymerase (Invitrogen) and two reporter sequence-specific primers. The PCR products were fluorescently labeled by primer extension with 6-arboxyfluorescein (6-FAM) 5'-labeled reporter sequence-specific primer (2 min at 95 C, 20 s at 68 C and 10 min at 72 C) and these products were digested with 5U of HpaI (New England Biolabs) for 2h at 37 C. The fragments were purified using Qiaquick PCR columns (Qiagen), analyzed on an ABI 3130xL genetic analyzer (Applied Biosystems) with peak positions identified by using a set of X-rhodamine (ROX)-labeled MapMarker1000 molecular weight standards (BioVentures). The raw capillary electrophoresis data was processed using Attagraph software (Attagene).
In the case of `CC(=O)OCc1ccco1`, the compound was classed as inactive. With `O=CN1CCCCC1`, the compound was called inactive.

`Cn1c([N+](=O)[O-])cnc1COC(N)=O`: the call was inactive. Turning to `O=c1cc[nH]c(=S)[nH]1`, the compound was classed as inactive. Same read-out and setting: under `CCCCCCCCCCCSCC(=O)O` stands “inactive”; under `CC(C)c1ccc(C#N)cc1`, “inactive”. Turning to `OCCN(CCO)c1ccccc1`, the outcome was inactive. The same measure, in the same setting: under `NCCCN1CCN(CCCN)CC1` stands “inactive”.

In the case of `Clc1nc2ccccc2s1`, the compound was classed as inactive.

Consider `CCCNC(=O)NS(=O)(=O)c1ccc(Cl)cc1`, for which the outcome was inactive. As to `CCCCOCCOC(=O)COc1nc(Cl)c(Cl)cc1Cl`, the compound was called inactive.

As a reminder, the AC50 is the midpoint of the concentration-response curve, whichever way the signal moves. As for `CCCCCCCCCCCCCCCC[N+](C)(C)CC`, the AC50 was 17.8 µM (active).

For the compound `O=CC1CC1`, the result was inactive. Still for that read-out and setting: as for `NC(=O)NNC(N)=O`, the entry is “inactive”; as for `O=P(O)(O)Oc1ccccc1`, “inactive”; as for `Cc1cccc(C(=O)O)c1`, “inactive”. On the same count and under the same terms, under `O=c1c2ccccc2oc2ccccc12` stands “inactive”; under `CCCCCCCCC(=O)OCC`, “inactive”; under `OCCc1ccncc1`, “inactive”.

On to `CC(C)(Oc1ccc(C2CC2(Cl)Cl)cc1)C(=O)O` (stereo not given), for which the compound was called inactive. With `Nc1ccc(N=Nc2ccccc2)c(N)n1`, the result was inactive.

With `CCCCC(CC)COC(=O)c1ccccc1O` (stereo not given), the compound was called inactive. For the compound `O=S(=O)(O)c1ccccc1C=Cc1ccc(-c2ccc(C=Cc3ccccc3S(=O)(=O)O)cc2)cc1`, the outcome was inactive.

`c1c[nH]cn1`: the compound was called inactive. Still for that read-out and setting: under `CC(=O)c1ccc[nH]1` stands “inactive”; under `CN(C)CCCN(C)C`, “inactive”. The same measure, in the same setting: under `CCCCCC/C=C\CCCCCCCC(=O)O` stands “inactive”. Regarding `Cc1ccc(C2OC[C@@H]3OC(c4ccc(C)cc4)O[C@H]([C@H](O)CO)[C@@H]3O2)cc1` (stereo not given in full), the outcome was inactive.

In the case of `C=CC(=O)NC(C)(C)CS(=O)(=O)O`, the compound was classed as inactive. Same read-out and setting: as for `Cc1cnc(NC(=O)C2=C(O)c3ccccc3S(=O)(=O)N2C)s1`, the entry is “inactive”; as for `Nc1ccc(N)c(Cl)c1`, “inactive”; as for `C=COCCCC`, “inactive”. Regarding `O=C1C(N(CO)C(=O)NCO)N(CO)C(=O)N1CO` (stereo not given), the compound was classed as inactive. For `CNC(=S)NN`, the call was inactive. As to `Cc1ccc2oc(=O)ccc2c1`, the outcome was inactive. For `CCCCCCCCCCCCCCCC(=O)OCC`, the compound was called inactive. Same read-out and setting: under `CCCCCCOc1cc(C)c(O)c(C)c1C` stands “inactive”; under `CCOC(=O)Cc1cccc2ccccc12`, “inactive”; under `O=C(Nc1cccc(C(F)(F)F)c1)c1cc(Br)cc(Br)c1O`, “inactive”. Regarding `CNC(=S)N(C)C`, the call was inactive.
